Data on 15 compounds can be found in PubChem BioAssay (EPA / NIEHS).

A short description of assay [1]: ATG_CRE_CIS: Attagene CIS-FACTORIAL HepG2 Assay for human cAMP Responsive Element (CRE) binding protein 3 (AID 2282926). The conditions noted are these: HepG2 CRE cis-reporter, Attagene multiplexed mRNA; actives raise or lower the signal. The essentials:
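Liver-derived HepG2, transfected with a CRE-containing reporter panel, exposed 24 h; transcript levels sized and quantified by capillary electrophoresis of labelled amplicons; signal changes either way referenced to vehicle.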

Assay [2] has as its target CCAAT/enhancer-binding protein beta (Homo sapiens) (UniProt P17676). The assay can be described thus: ATG_C_EBP_CIS: Attagene CIS-FACTORIAL HepG2 Assay for human CCAAT/Enhancer Binding Protein (C/EBP) beta (AID 2282927). The conditions noted are these: HepG2 Attagene cis-factorial transcription factor reporter; actives raise or lower the signal. The essentials: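 Endogenous transcription factor activity in human liver HepG2 cells is inferred from induction of a CEBPB-linked reporter mRNA. Exposure lasts 24 h; activity is fitted in both directions relative to DMSO.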

Assay [3] is described as follows: ATG_CMV_CIS: Attagene CIS-FACTORIAL HepG2 Assay for human CMV (Internal Marker) (AID 2282928).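 Further: endpoint acts as a background internal control marker rather than a target.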 The conditions noted are these: HepG2 CMV promoter reporter, transcription factor profiling; actives raise or lower the signal. The essentials: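 Bidirectional fits against DMSO are applied to reporter mRNA, read by RT-PCR with capillary electrophoresis, from HepG2 cells exposed 24 h. The endpoint serves as an internal CMV background marker within the cis-factorial reporter panel.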

Assay [4] in a line: ATG_DR4_LXR_CIS: Attagene CIS-FACTORIAL HepG2 Assay for human Liver X Receptor (LXR), DR4 submotif (AID 2282929). The conditions noted are these: HepG2 Attagene DR4 cis-reporter, mRNA transcription; AC50: actives raise or lower the signal unless noted; outcome: actives raise or lower the signal unless noted. The essentials: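 After transient transfection with multiplexed cis-promoter reporter units, HepG2 cells received test chemicals for 24 h. Reporter mRNA induction, detected by fluorescence after RT-PCR and capillary electrophoresis, was scored relative to DMSO.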

The target in assay [5] is Aryl hydrocarbon receptor (Homo sapiens) (UniProt P35869). Briefly: ATG_Ahr_CIS: Attagene CIS-FACTORIAL HepG2 Assay for human Aryl Hydrocarbon Receptor (Ahr) (AID 2282930). The conditions noted are these: HepG2 AhR cis-factorial reporter transcription; actives raise or lower the signal. The essentials:
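Transient MRTU transfection of HepG2 → 24 h compound exposure → total RNA, oligo(dT) RT → PCR, 6-FAM extension, HpaI cut → CE fluorescence. DMSO = baseline; bidirectional curve fit.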

Assay [6] in a line: ATG_AP_1_CIS: Attagene CIS-FACTORIAL HepG2 Assay for human Activator Protein 1 (AP-1) (AID 2282931). The conditions noted are these: HepG2 Attagene cis-factorial AP-1 reporter mRNA; actives raise or lower the signal. The essentials: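 After 24 h incubation with test chemical, RNA from transfected HepG2 cells was reverse-transcribed, amplified, fluorescently labelled and digested before capillary electrophoresis. Reporters were driven by cis-regulatory promoters; activity fitted bidirectionally versus DMSO.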

A short description of assay [7]: ATG_BRE_CIS: Attagene CIS-FACTORIAL HepG2 Assay for human Bone Morphogenetic Protein (BMP) Response Element (BRE) (AID 2282933). The conditions noted are these: HepG2 BMP response element reporter, Attagene transcription factor profiling; actives raise or lower the signal. The essentials:
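Transient MRTU transfection of human HepG2 liver cells; 24 h compound treatment; total RNA isolated, reverse-transcribed, PCR-amplified, 6-FAM labelled, HpaI-cut, capillary electrophoresis. DMSO = negative control/baseline, bidirectional fit.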

Assay [8] has as its target Transcription factor E2F1 (Homo sapiens) (UniProt Q01094). Briefly: ATG_E2F_CIS: Attagene CIS-FACTORIAL HepG2 Assay for human E2F Transcription Factor 1 (AID 2282935). The conditions noted are these: HepG2 Attagene cis-reporter, E2F reporter RNA transcripts; actives raise or lower the signal. The essentials:
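Gain or loss of reporter transcript, fitted against DMSO, reflects E2F1-driven transcription. Transiently transfected HepG2 dosed 24 h before RNA isolation. Quantified by fluorescent RT-PCR products separated by capillary electrophoresis.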

Assay [9] deals with Retinoic acid receptor alpha (Homo sapiens) (UniProt P10276). The assay can be described thus: ATG_DR5_RAR_CIS: Attagene CIS-FACTORIAL HepG2 Assay for human Retinoic Acid Receptor Alpha (RARE), DR5 submotif (AID 2282934).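 On AC50: reporter responds to endogenous RAR alpha beta and gamma in HepG2 not RARA alone.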 The conditions noted are these: HepG2 Attagene cis-factorial RARE DR5 reporter, mRNA; actives raise or lower the signal. The essentials:
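Transient MRTU transfection of HepG2; 24 h compound treatment; TriZol RNA, oligo(dT) RT, PCR, FAM labelling, capillary electrophoresis. Bidirectional fit vs DMSO. Endogenous TF activity at DR5 RARE.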

Assay [10] is described as follows: ATG_AP_2_CIS: Attagene CIS-FACTORIAL HepG2 Assay for human Activator Protein 2 (AP-2) (AID 2282932). The conditions noted are these: HepG2 AP-2 cis-reporter, Attagene transcription factor profiling; AC50: actives raise or lower the signal unless noted; outcome: actives raise or lower the signal unless noted. The essentials:
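Endogenous transcription factor activity is reported through transfected multiplex reporter constructs in HepG2, after 24 h of compound exposure. Transcripts were quantified by RT-PCR and capillary electrophoresis of fluorescent fragments. Bidirectional fit against DMSO.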

Activity calls are given as the source filed them. How the source made its calls: active means hit-call score of the fitted dose curve at least 0.9, where 1 is the maximum; inactive means score below 0.9.

CCAAT/enhancer-binding protein beta (Homo sapiens), sequence (P17676 whole entry, looked up): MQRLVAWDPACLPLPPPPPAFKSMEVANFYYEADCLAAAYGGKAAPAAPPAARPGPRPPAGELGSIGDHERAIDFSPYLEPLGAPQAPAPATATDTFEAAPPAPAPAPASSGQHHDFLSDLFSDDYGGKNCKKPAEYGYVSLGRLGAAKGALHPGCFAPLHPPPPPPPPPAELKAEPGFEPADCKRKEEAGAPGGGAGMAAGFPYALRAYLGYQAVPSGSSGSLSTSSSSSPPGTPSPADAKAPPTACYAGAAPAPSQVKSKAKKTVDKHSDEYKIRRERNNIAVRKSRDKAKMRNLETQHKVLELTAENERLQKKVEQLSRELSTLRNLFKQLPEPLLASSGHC
Transcription factor E2F1 (Homo sapiens), sequence (Q01094 whole entry, looked up): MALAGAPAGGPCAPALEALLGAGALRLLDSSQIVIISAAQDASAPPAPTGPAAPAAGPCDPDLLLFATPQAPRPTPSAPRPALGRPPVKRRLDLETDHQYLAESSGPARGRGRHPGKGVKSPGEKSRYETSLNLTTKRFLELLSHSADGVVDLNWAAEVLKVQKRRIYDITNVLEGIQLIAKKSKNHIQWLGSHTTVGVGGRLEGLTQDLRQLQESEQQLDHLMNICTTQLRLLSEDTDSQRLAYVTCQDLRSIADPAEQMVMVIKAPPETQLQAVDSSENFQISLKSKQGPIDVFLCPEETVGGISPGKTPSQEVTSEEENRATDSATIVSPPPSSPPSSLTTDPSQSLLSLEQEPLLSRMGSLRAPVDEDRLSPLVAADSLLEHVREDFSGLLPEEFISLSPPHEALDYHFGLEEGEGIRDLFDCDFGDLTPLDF
Retinoic acid receptor alpha (Homo sapiens), sequence (P10276 whole entry, looked up): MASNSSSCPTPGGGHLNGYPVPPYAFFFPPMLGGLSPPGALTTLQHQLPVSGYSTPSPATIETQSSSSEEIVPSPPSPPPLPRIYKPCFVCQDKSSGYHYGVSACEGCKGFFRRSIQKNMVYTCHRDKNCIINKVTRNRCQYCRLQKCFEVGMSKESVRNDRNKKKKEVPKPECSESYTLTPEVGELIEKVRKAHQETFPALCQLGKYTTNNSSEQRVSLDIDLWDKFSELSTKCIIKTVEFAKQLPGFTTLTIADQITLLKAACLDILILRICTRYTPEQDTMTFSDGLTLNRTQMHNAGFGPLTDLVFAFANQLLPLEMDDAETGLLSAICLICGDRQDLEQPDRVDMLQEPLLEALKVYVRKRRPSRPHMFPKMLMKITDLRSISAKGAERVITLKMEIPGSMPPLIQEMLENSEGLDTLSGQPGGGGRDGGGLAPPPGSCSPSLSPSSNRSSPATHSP
Aryl hydrocarbon receptor (Homo sapiens), sequence (P35869 whole entry, looked up): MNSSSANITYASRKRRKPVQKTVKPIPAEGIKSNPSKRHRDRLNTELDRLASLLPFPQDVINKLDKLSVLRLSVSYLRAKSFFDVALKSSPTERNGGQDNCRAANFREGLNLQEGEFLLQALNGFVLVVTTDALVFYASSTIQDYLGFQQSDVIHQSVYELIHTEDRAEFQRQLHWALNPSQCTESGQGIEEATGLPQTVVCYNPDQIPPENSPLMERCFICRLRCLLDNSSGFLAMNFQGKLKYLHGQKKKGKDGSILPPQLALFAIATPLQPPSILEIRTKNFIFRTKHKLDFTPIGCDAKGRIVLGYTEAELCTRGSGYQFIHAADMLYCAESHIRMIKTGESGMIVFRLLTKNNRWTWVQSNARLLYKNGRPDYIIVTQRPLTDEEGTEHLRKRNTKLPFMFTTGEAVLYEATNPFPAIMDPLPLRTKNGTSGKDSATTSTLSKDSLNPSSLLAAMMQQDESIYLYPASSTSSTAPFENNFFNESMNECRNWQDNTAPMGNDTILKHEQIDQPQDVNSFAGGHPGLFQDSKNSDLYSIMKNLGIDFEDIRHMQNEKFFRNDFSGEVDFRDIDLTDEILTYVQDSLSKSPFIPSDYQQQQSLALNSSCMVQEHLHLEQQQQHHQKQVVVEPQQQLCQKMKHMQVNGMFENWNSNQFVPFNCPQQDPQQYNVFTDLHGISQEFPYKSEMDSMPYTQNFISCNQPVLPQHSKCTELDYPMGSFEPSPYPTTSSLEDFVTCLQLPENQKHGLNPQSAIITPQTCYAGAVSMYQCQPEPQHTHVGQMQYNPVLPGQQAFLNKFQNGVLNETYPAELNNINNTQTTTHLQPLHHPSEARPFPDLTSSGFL

With `CNNCc1ccc(C(=O)NC(C)C)cc1`, the compound was called inactive in assay [1], in assay [2], in assay [3], in assay [4], in assay [5] and in assay [6]. Further, the compound was called inactive in assay [7] and in [8].
Take `O=C(c1cc(O)c(O)c(O)c1)c1ccc(O)c(O)c1O`: the outcome in assay [1], in [2], in [3], in [4], in assay [6] and in assay [9] was inactive. For the same compound, the compound was classed as inactive in [8]. In addition, the AC50 is 36 µM (active) in assay [5] and 4.01 µM (active) in assay [7].
As to `O=C(O)C(=O)O`, the compound was classed as inactive in [1], in assay [2], in [3], in assay [4], in assay [5] and in [6]. Further, the compound was classed as inactive in assay [7], in [9] and in assay [8].
As to `CC(C)(C)c1ccc(CCC=O)cc1`, the call in assay [1], in assay [2], in [3], in assay [4], in [5] and in assay [6] was inactive. Moreover, the compound was classed as inactive in assay [7] and in assay [8]. Also, the AC50 in assay [9] was 72.3 µM (active).
Regarding `O=C(F)C(F)(F)C(F)(F)C(F)(F)C(F)F`, the compound was classed as inactive in assay [1], in assay [2], in assay [3], in [4], in assay [5] and in assay [6]. The call in assay [7], in assay [9] and in assay [8] was inactive.
`CCCCCCCCCCCCOC(=O)c1cc(O)c(O)c(O)c1`: the result in [1], in assay [2], in assay [3], in [5], in [7] and in assay [9] was inactive. In addition, the outcome in assay [8] was inactive. In addition, the results for the AC50 in assay [4] and in [6] were 6.4 µM (active) and 11.1 µM (active), respectively.
In the case of `CC[N+](CC)(CC)Cc1ccccc1`, the compound was called inactive in assay [1], in [2], in [3], in assay [4], in assay [5] and in [6]. The call in [9] and in assay [8] was inactive.
Turning to `Cc1cncc(C)c1`, the compound was classed as inactive in assay [1], in assay [2], in assay [3], in [4], in assay [5] and in [6]. The compound was called inactive in assay [7], in assay [9] and in [8].
For the compound `CC1=NN(c2ccccc2)C(=O)C1`, the call in [1], in [2], in assay [3], in [4], in assay [6] and in [7] was inactive. For the same compound, the outcome in assay [9] and in assay [8] was inactive.
Regarding `NC(C(F)(F)F)C(F)(F)F`, the compound was called inactive in assay [1], in [2], in [3], in assay [4], in [5] and in [6]. In addition, the outcome in [7], in assay [9] and in assay [8] was inactive.
Take `CCC(C)c1ccccc1O` (stereo unspecified): the outcome in assay [1], in [2], in assay [3], in assay [4], in assay [5] and in [6] was inactive. Moreover, the compound was classed as inactive in assay [9] and in [8].
As to `CCOC(=O)c1nc(C(Cl)(Cl)Cl)n(-c2ccc(Cl)cc2Cl)n1`, the compound was called inactive in [1], in [2], in assay [5] and in [9]. For the same compound, the AC50 in [3] was 29.6 µM (active); in [4], 48.5 µM (active); in [6], 57.8 µM (active); in assay [10], 25.3 µM (active); in [8], 181 µM (active).
In the case of `CCOC(C)=O`, the compound was called inactive in assay [1], in assay [2], in assay [3], in assay [4], in assay [6] and in assay [10]. The result in assay [7], in assay [9] and in assay [8] was inactive.
For the compound `FC(F)(F)C(F)(F)C(F)(F)Br`, the call in assay [1], in assay [2], in assay [3], in assay [4], in assay [5] and in [6] was inactive. In addition, the call in [7], in assay [9] and in assay [8] was inactive.
Regarding `O=CC(F)(F)C(F)(F)C(F)(F)F`, the result in [1], in assay [2], in assay [3], in assay [4], in assay [5] and in assay [6] was inactive. Besides, the outcome in assay [10], in assay [9] and in assay [8] was inactive.

For orientation: AC50 means the concentration giving half of the maximal activity seen.
